Data published in PubChem BioAssay AID651956 (Broad Institute, 2012).
Results with a measured potency or affinity are listed apart. Records with an inconclusive call do not appear. Calls of active or inactive are those of the source.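 The calls were made as follows: active = in every test run, a fitted half-maximal concentration for signal decrease at or below twice the highest tested concentration; inconclusive = runs disagree, flat 30 to 70% decrease, or poor fit; inactive = the rest.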

Experiment: activation of miR-122 Renilla sensor silencing – cell-based, Huh7 psiCHECK-miR122, Renilla luciferase, cherry-picked, dose response (AID 651956);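 also: Renilla luciferase from a miR-122 sensor reporter so lower signal means miR-122 activation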
Details: Huh7 psiCHECK-miR122 Renilla luciferase reporter, 48 h; series mostly up to 35 µM

SMILES | outcome
CNC[C@H]1Oc2cc(C#CC3CCCC3)ccc2S(=O)(=O)N([C@H](C)CO)C[C@H]1C | inactive
CC(C)C(=O)Nc1ccc2c(c1)C(=O)N(C)[C@H]1CC[C@@H](CC(=O)NCc3ccccc3F)O[C@H]1CO2 | inactive
COc1ccc2c(c1)C(C)=CC(C)(C)N2C(=O)CNCc1ccc2c(c1)OCO2 | inactive
COCCN(C[C@H]1[C@@H](c2ccccc2)[C@H](CO)N1C(=O)C1CCC1)C(C)=O | inactive
N#Cc1c(N)nc2c(c1-c1cccs1)CCCC2 | inactive
CC(=O)Nc1ccc2c(c1)C(=O)N(C)[C@@H]1CC[C@@H](CC(=O)NCc3ccc(Cl)cc3)O[C@H]1CO2 | inactive
C/C=C/c1ccc([C@@H]2[C@@H](CNC(=O)c3ccncc3)N(C(=O)CC)[C@H]2CO)cc1 | inactive
Cc1cc(C(=O)Nc2ccc3c(c2)C(=O)N(C)[C@H]2CC[C@@H](CC(=O)N[C@@H](C)c4ccccc4)O[C@H]2CO3)no1 | inactive
Cc1ccc(NCC(=O)c2ccccc2)cc1Cl | inactive
CC(C)C(=O)Nc1ccc2c(c1)C(=O)N(C)[C@H]1CC[C@H](CC(=O)O)O[C@H]1CO2 | inactive
C/C=C/c1ccc([C@H]2[C@@H](CO)N[C@@H]2CN(CC)C(=O)CN2CCOCC2)cc1 | inactive
N#Cc1cccc(NC(=O)Nc2cccs2)c1 | inactive
N#Cc1ccc(C(=O)Nc2ccc(N3CCN(C(=O)c4ccco4)CC3)cc2)c(F)c1 | inactive
CN1C(=O)c2cc(NC(=O)c3ccccc3F)ccc2OC[C@H]2O[C@H](CC(=O)NCc3ccc4c(c3)OCO4)CC[C@@H]21 | inactive
COc1cc2nc(C3CCC3)n(NC(=O)C3CCCC(OC)C3)c(=O)c2cc1OC (centres undefined) | inactive
CCCNC(=O)C[C@H]1CC[C@@H]2[C@@H](COc3ccc(NC(=O)c4ccc5c(c4)OCO5)cc3C(=O)N2C)O1 | inactive
CC(C)C(=O)Nc1ccc2c(c1)C(=O)N(C)[C@H]1CC[C@@H](CC(=O)NCCCN(C)C)O[C@H]1CO2 | inactive
COCC(=O)N(C)C[C@H]1Oc2cc(-c3ccccc3F)ccc2S(=O)(=O)N([C@@H](C)CO)C[C@@H]1C | inactive
CCOc1ccc(CCNC(=O)C2CCN(S(=O)(=O)N3CCC(C)CC3)CC2)cc1OCC | inactive
COCC(=O)N(C[C@@H]1N[C@H](CO)[C@H]1c1ccc(C2=CCCC2)cc1)C(C)C | inactive

SMILES | outcome
CCNC(=O)C[C@@H]1CC[C@H]2[C@@H](COc3ccc(NC(=O)c4ccc(C(F)(F)F)cc4)cc3C(=O)N2C)O1 | inactive
COC(=O)C[C@@H]1CC[C@H]2[C@@H](COc3ccc(NC(=O)Nc4ccccc4C)cc3C(=O)N2C)O1 | inactive
CNC(=O)C[C@H]1CC[C@H]2[C@H](COc3ccc(NC(=O)c4cccc(F)c4)cc3C(=O)N2C)O1 | inactive
CCNC(=O)C[C@H]1CC[C@H]2[C@@H](COc3ccc(NC(=O)c4ccccc4)cc3C(=O)N2C)O1 | inactive
O=c1c2cc(N3CCOCC3)ccc2[nH]c(=S)n1CCCN1CCCC1 | inactive
NS(=O)(=O)c1ccc(Nc2nc(-c3cccnc3)cs2)cc1 | inactive
CCCCC(=O)NC(c1ccccc1OC)c1ccc2cccnc2c1O (centres undefined) | inactive
CCN(C[C@H]1[C@H](c2ccccc2)[C@H](CO)N1C(=O)COC)S(C)(=O)=O | inactive
CCCC(=O)Nc1ccc2c(c1)C(=O)N(C)[C@@H]1CC[C@H](CC(=O)NCCOC)O[C@H]1CO2 | inactive
Cc1ccc(C(=O)n2nc(-c3ccccc3)nc2NCc2ccco2)cc1 | inactive
CC(=O)c1ccc(Nc2nc3ccc(C)cc3n3cnnc23)cc1 | inactive
CSc1cccc(NS(=O)(=O)c2ccccc2)c1 | inactive
COc1cccc(C(=O)Nc2ccc3c(c2)C(=O)N(C)[C@H]2CC[C@H](CC(=O)NCc4ccc(F)cc4)O[C@@H]2CO3)c1 | inactive
COCC(=O)Nc1ccc2c(c1)C(=O)N(C)[C@@H]1CC[C@H](CC(=O)NC3CCCC3)O[C@H]1CO2 | inactive
COCC(=O)NC[C@H]1[C@@H](c2ccc(C3=CCCC3)cc2)[C@@H](CO)N1C(=O)C1CC1 | inactive
COc1cccc(OCc2cc(/C=N/Nc3ccc(C(=O)O)cc3)ccc2OC)c1 | inactive
CO[C@H]1CN(C)C(=O)c2cc(NC(=O)c3ccccc3F)ccc2OC[C@@H](C)N(C)C[C@@H]1C | inactive
CO[C@@H]1CN(C)C(=O)c2ccc(NS(=O)(=O)c3ccc(C)cc3)cc2OC[C@@H](C)N(C(=O)NC(C)C)C[C@H]1C | inactive
CN1C(=O)c2cc(NC(=O)c3cccs3)ccc2OC[C@H]2O[C@@H](CC(=O)NCCN3CCCCC3)CC[C@@H]21 | inactive
